Where “and” joins values, the source holds several entries; their conditions need not be identical. Equal values may be shown once. In all, about 16,000 compounds went through this assay and about 2,600 (16%) were called active. About 20% were inconclusive and are not listed. The list is a sample of the results. A number with no mark means an inactive call. Calls come from the whole dose curve; as a rule, active = well fitted curve in the direction sought with a large enough effect; inconclusive = small, poorly fitted or top-dose-only effect, or effect the other way; inactive = no such curve, though single readings can be large or run the other way. Peptide text beside a SMILES is read from it. * marks the point of attachment. Boc = CC(C)(C)OC(=O)*
Target: Cytochrome P450 2D6 (Homo sapiens) (UniProt P10635)
Assay: Cytochrome panel assay with activity outcomes
Settings: recombinant CYP, pro-luciferin dealkylation, luminescence, p450-cyp2d6; series mostly up to 57.1 µM; activity, negative = inhibition: at the top concentration
% is set by controls: 0 for no effect and ±100 for the full control effect.

Cytochrome P450 2D6 (Homo sapiens), sequence (P10635 whole entry, looked up): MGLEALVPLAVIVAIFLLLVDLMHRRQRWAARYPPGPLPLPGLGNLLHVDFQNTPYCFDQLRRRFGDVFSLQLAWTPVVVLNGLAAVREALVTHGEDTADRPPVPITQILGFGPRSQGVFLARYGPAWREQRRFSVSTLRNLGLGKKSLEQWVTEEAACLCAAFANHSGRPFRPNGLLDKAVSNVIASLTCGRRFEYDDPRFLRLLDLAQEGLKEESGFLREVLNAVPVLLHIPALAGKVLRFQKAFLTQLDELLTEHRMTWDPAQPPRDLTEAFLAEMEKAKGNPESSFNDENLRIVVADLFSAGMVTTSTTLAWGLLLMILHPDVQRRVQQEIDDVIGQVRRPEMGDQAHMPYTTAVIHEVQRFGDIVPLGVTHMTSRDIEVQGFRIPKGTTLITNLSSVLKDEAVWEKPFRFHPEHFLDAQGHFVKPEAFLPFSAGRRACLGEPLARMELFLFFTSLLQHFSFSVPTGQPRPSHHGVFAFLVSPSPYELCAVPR

| SMILES | activity, negative = inhibition | AC50 |
| --- | --- | --- |
| CN(C)C(=O)c1ccc(-c2nc(Nc3ccccc3)c3ccccc3n2)cc1 | -14.8% |  |
| O=C(Nc1cccc(F)c1)N1CCC2(CC1)CCN(C(=O)c1csnn1)CC2 | -19.8% |  |
| COC(=O)N1CCC2(CC1)CCN(c1ccccc1)CC2 | -15.3% |  |
| CC(C)=NNc1ncnc2nc[nH]c12 | 12.8% [at 11.4 µM] |  |
| CCN(CC)C(=O)C1CC(=O)N(c2ccc(OC)cc2)C1c1ccc(OC)cc1 (centres undefined) | 4.78% |  |
| COc1cc(C2C(C#N)=C(N)N(Nc3ccccc3)C3=C2C(=O)CC(C)(C)C3)ccc1OCc1cccc(F)c1 (centres undefined) | -10.8% |  |
| Cc1nc2ccccc2nc1SCC(=O)N1CCC(C)CC1 | -27.1% |  |
| COn1c(-c2ccccc2)nc2c1CCc1nonc1-2 | -10.9% |  |
| CCN(CC)c1ccc(N2C(=O)/C(=C/c3cccnc3)SC2=S)cc1 | 20.9% |  |
| Cc1c(Cl)cnc(NC(=O)COC(=O)CCS(=O)(=O)c2ccccc2)c1Cl | -24.2% |  |
| O=[N+]([O-])c1cc(/C=N/N2CCN(C3c4ccccc4-c4ccccc43)CC2)ccc1Cl | -0.998% |  |
| Cc1cc(NC(=O)CCN2C(=O)C3C4CCC(C4)C3C2=O)c(C)cc1Br (centres undefined) | 5.69% |  |
| Clc1ccc(/C=N/Nc2nnc(-c3ncc[nH]3)c3ccccc23)cc1 | -28.8% |  |
| COCCn1c(=S)[nH]c2cc(C(=O)NC(C)C)ccc2c1=O | 18.7% |  |
| O=S(=O)(NCc1cccnc1)c1ccc(Cl)nc1 | -10.6% |  |
| COc1ccc(CNC(C)(C)C)cc1Cl | -20.5% |  |
| CCCCNC(=O)C1CCN(Cc2ccccn2)CC1 |  | 8.91 µM (active) |
| COc1ccc(-c2c(C)oc3c(CN4CCN(CCO)CC4)c(O)ccc3c2=O)cc1OC | -0.103% |  |
| O=C(O)[C@@H]1[C@@H](C(=O)Nc2ccccc2)[C@@H]2C=C[C@@H]1O2 | 2.5% [at 11.4 µM] |  |
| O=C(Nc1nccs1)c1sc2cc(Cl)ccc2c1Cl | -8.42% |  |
| Cn1cnc([N+](=O)[O-])c1Sc1nc(N)nc2c1ncn2[C@H]1C[C@H](O)[C@@H](CO)O1 | 4.56% [at 11.4 µM] |  |
| Cn1cc(/C=C2/SC(=O)N(CC(=O)Nc3ccc4c(c3)OCO4)C2=O)c2ccccc21 | -6.65% |  |
| COc1ccccc1NC(=O)N1CCC(c2nnc(SCC(N)=O)n2C)CC1 | 7.79% |  |
| Cn1nc(C(F)(F)F)c(/C=N/OC(=O)c2ccc(Cl)cc2)c1Cl |  | 15.8 µM (active) |
| COc1ccc(Oc2ncc3ncc(=O)n(C[C@H]4CCCO4)c3n2)cc1 | 4.88% |  |

| SMILES | activity, negative = inhibition | AC50 |
| --- | --- | --- |
| O=C(CCCn1c(=S)[nH]c2cc3c(cc2c1=O)OCO3)N1CCN(c2ncccn2)CC1 |  | 5.01 µM (active) |
| Cc1ccc2c(c1)N(CCC(=O)NCc1ccc3c(c1)OCO3)C(=O)CO2 |  | 14.1 µM (active) |
| CCOC(=O)c1ccccc1NC(=O)CSc1cccc[n+]1[O-] | -7.26% |  |
| CO[C@@H]1COC(=O)C/C=C\[C@@H](C)COC(=O)[C@H](COCc2ccccc2)NC(=O)C/C=C\[C@H]1C | 10.2% [at 11.4 µM] |  |
| CC(=O)n1nc(-c2ccco2)nc1N | -8.48% |  |
| CCOC(=O)Cc1csc(NC(=S)NC(=O)c2ccc(F)cc2)n1 | 3.85% |  |
| COc1ccc2c(c1)C(=O)N(CCc1ccc(S(=O)(=O)NC(=O)NC3CCCCC3)cc1)C(=O)C2(C)C | 2.46% [at 25.6 µM] |  |
| CCNC(=O)c1ccc(-n2nc(C)cc2-c2ccccc2)cc1 | 6.71% |  |
| COc1cc(S(C)=O)ccc1-c1nc2ncccc2[nH]1 (centres undefined) | -1.83% [at 25.6 µM] |  |
| Cc1ccc(C(=O)c2c[nH]c(C(=O)NCCCN3CCOCC3)c2)cc1 | 1.79% |  |
| COc1ccc(C2CC(=O)CC(=O)C2n2cncn2)cc1 (centres undefined) | -1.52% |  |
| CCN(CC)C(=O)c1sc2[nH]c(=S)n(-c3ccccc3)c(=O)c2c1C | -9.98% |  |
| CC(C)NC(=O)c1ccc(-c2cccc(C(F)(F)F)c2)o1 | -3.7% |  |
| CCOc1ccc(NC(=S)NC(=O)/C=C/c2ccc(OC)c(OC)c2)c([N+](=O)[O-])c1 | 11.2% |  |
| CO[C@H]1C[C@@H](O[C@@H]2[C@H](C)[C@H](O[C@@H]3O[C@@H](C)C[C@@H](N(C)C)[C@@H]3O)[C@H](C)C[C@]3(CO3)C(=O)[C@H](C)[C@H](O)[C@H](C)[C@H](C)OC(=O)[C@@H]2C)O[C@@H](C)[C@H]1O | 8.23% [at 25.6 µM] |  |
| O=C(O)c1ccccc1Nc1cccc(OCc2ccc3ccccc3n2)c1 |  | 7.94 µM (active) |
| COc1ccccc1CN1CCCC2(CCN(C(=O)c3ccco3)CC2)C1 |  | 2.51 µM (active) |
| O=S(=O)(c1ccccc1)N1CCC2(CCCN(C(c3ccccc3)c3ccccc3)C2)CC1 |  | 0.501 µM (active) |
| COCCOC(=O)C1=C(C)NC(=O)N(C(C)=O)C1c1ccc(Cl)cc1 (centres undefined) | 1.76% |  |
| CC(C)C(NC(=O)OC(C)(C)C)C(=O)N1CCCC1C(=O)NC(Cc1ccccc1)C(N)=O (stereo not drawn) (Boc-Val-Pro-Phe-NH2; configuration not given here) | -3.72% |  |
| Oc1cc(O)c2c(c1)O[C@H](c1ccc(O)c(O)c1)[C@@H](O)[C@@H]2c1c(O)cc(O)c2c1O[C@@H](c1ccc(O)c(O)c1)[C@H](O)C2 | -5.15% [at 11.4 µM] |  |
| Cn1c([N+](=O)[O-])cnc1CN1CCN(CCO)CC1 | 10.5% [at 11.4 µM] |  |
| CCOc1cc(/C=N/NC(=O)CNc2cccc(C)c2)ccc1OC(=O)c1ccccc1 | -19.5% |  |
| COc1ccccc1CNc1ccnc(-c2ccoc2)n1 |  | 15.8 µM (active) |
| COc1c(Cl)cc(Cl)cc1CNCCNCCO |  | 15.8 µM (active) |

| SMILES | activity, negative = inhibition | AC50 |
| --- | --- | --- |
| O=c1c(-c2ccccc2)nc2cnc(N3CCNCC3)nc2n1Cc1ccc(F)cc1 | -15.7% |  |
| COc1cc(Br)cc2cc(C(=O)NCC3CCCO3)c(=O)oc12 (centres undefined) | -18.9% |  |
| CCCCc1ccc(-c2nc(NC(=O)C3C4CCC(O4)C3C(=O)O)sc2C)cc1 (centres undefined) | -28.7% |  |
| Cc1cc(C)c(NC(=O)CS(=O)CC(=O)NCCCc2ccccc2)c(C)c1 (centres undefined) | -8.29% |  |
| O=C(CSc1nc2ccccc2o1)NC(=O)NCc1ccccc1 | -3.58% |  |
| CCOc1cc(/C=N/NC(=O)c2cc(C)[nH]n2)ccc1OC(=O)c1ccc([N+](=O)[O-])cc1 | -2.27% |  |
| O=C(O)c1cccc(CN2CCCCC2)c1 |  | 1 µM (active) |
| Cc1cc(Oc2ccc(-c3ccccc3)cc2)nc(N2CCOCC2)n1 | -22.5% |  |
| COc1ccc2c(c1)-c1ccccc1S(=O)(=O)N2C | -19.1% |  |
| O=C(Nc1cccc(F)c1)N1CCCC2(CCN(C(=O)c3cc(C(F)(F)F)cc(C(F)(F)F)c3)CC2)C1 | -4.07% |  |
| CN1CCN(c2nc(-c3ccccc3)cc(C(F)(F)F)n2)CC1 |  | 17.8 µM (active) |
| CCOC(=O)N1CCN(C(=O)CNCc2cccs2)CC1 |  | 3.98 µM (active) |
| COc1ccc(C)cc1NC(=O)CN1CCN(S(=O)(=O)c2ccc(F)cc2)CC1 |  | inactive |
| COC(=O)CNC(c1ccccc1Cl)c1cc(Br)ccc1NC(=O)CCN1CCOCC1 (centres undefined) | -2.43% |  |
| CCN1C(=O)[C@H]2[C@@H]3[C@H](O)[C@H](O)CC(=O)[C@H]3CC[C@H]2C1=O | 1.18% [at 11.4 µM] and 0.815% [at 11.4 µM] |  |
| Cn1cnnc1SCC(=O)n1c2ccccc2c2ccccc21 | 3.63% |  |
| COCCNC(=O)COc1ccc(Oc2ccccc2)cc1 | -5.65% |  |
| N#C[C@@H](N=Nc1ccccc1C(=O)O)C(N)=O | -0.182% [at 11.4 µM] |  |
| COc1ccc(-c2nc3c([nH]2)c(=O)n(C)c(=O)n3C)c(OC)c1 | 1.6% |  |
| N=C(C[C@@H](O)COc1ccccc1-c1ccccc1)N1CCCCC1 |  | 31.6 µM (active) |
| CCCC(=O)N1c2ccccc2C(N(C(C)=O)c2ccccc2)CC1C (centres undefined) | -4.05% |  |
| Cc1cccc(-c2nnc(SCc3ccccc3)o2)c1 | -20% |  |
| COc1ccc(CN2CN=C(Nc3nc4ccccc4s3)NC2)cc1 |  | 7.94 µM (active) |
| CCNc1ncc2nc(C)c(=O)n(C3CC3)c2n1 | -2.63% |  |
| CNC(=S)N1CCN(c2ccccc2OC)CC1 | 1.48% |  |

| SMILES | activity, negative = inhibition | AC50 |
| --- | --- | --- |
| O=C(N/N=C/c1ccc([N+](=O)[O-])o1)c1cc(-c2ccncc2)nc2ccccc12 |  | 14.1 µM (active) |
| CSc1nc(C)c(CCOC(=O)c2ccccc2)c(=O)[nH]1 | -10.1% |  |
| CC[N+](CC)(CC(=O)Nc1c(C)cccc1C)Cc1ccccc1 |  | 0.00794 µM (active) |
| CS(=O)(=O)c1nc(-c2ccccc2)cc(-c2ccccc2)c1C#N | -5.35% |  |
| Cc1ccccc1N1CCN(C(=O)c2ccccc2NC(=O)/C=C\C(=O)O)CC1 | 2.71% |  |
| COc1cccc(C(=O)N2N=C(c3cccc(OC)c3)CC2(O)C(F)(F)F)c1 (centres undefined) | -20.4% |  |
| COc1cccc(-c2nccc(NCc3cccc(C)c3)n2)c1 |  | 10 µM (active) |
| Cc1cccc(CNc2ncnc3ccc(-c4cccc(C#N)c4)cc23)c1 | -17.4% |  |
| COc1ccc(C[C@@H]2C(=O)N[C@H](C)C(=O)N(C)[C@@H]3Cc4ccc(cc4)Oc4cc(ccc4O)C[C@H](C(=O)N[C@@H](C)C(=O)N[C@H](C)C(=O)N2C)N(C)C3=O)cc1 | -5.02% [at 11.4 µM] |  |
| O=C(OCC(=O)c1ccc([N+](=O)[O-])cc1)/C(=C\c1ccc(Cl)cc1)NC(=O)c1ccccc1 |  | 14.1 µM (active) |
| C#CCCCO/N=C1/C[C@@H](O)[C@@H](O)[C@@H]2[C@@H]3C(=O)N(Cc4ccccc4)C(=O)[C@H]3CC[C@@H]12 | 19.7% [at 11.4 µM] |  |
| Cc1ccccc1OCC(=O)NC(=S)Nc1ccc(Br)c(C)n1 | 5.94% |  |
| C#CCCCO/N=C1/C[C@@H](O)[C@@H](O)[C@@H]2[C@@H]3C(=O)N(C[C@@H]4CCCO4)C(=O)[C@H]3CC[C@H]12 | -7.06% [at 11.4 µM] |  |
| COc1ccc(-n2cnnc2)cc1 | -10% |  |
| COCCCNC(=O)CCC(=O)Nc1ccc2nc(N3CCOCC3)cc(C)c2c1 | -4.97% |  |
| CNc1cc(CSC)nc(SCc2ccc(Cl)c(Cl)c2)n1 |  | 28.2 µM (active) |
| c1ccc(CNc2nc(-c3ccoc3)nc3ccccc23)cc1 |  | 10 µM (active) |
| CN1[C@@H](CC(=O)c2ccccc2)CCC[C@@H]1C[C@@H](O)c1ccccc1 |  | 0.251 µM (active) |
| O=C(NNC(=S)Nc1ccccc1)C1CC1 | 12.2% |  |
| O=c1c(-c2ccc(Cl)cc2)nc2cnc(N3CCNCC3)nc2n1Cc1cccs1 | -18.9% |  |
| C=CCn1c(C(C)NC(=O)c2ccccc2)n[nH]c1=S (centres undefined) | -13.1% |  |
| Cc1cc(C)cc(C(=O)N(NC(=O)Nc2ccc(Cl)cc2)C(C)(C)C)c1 | -12.7% |  |
| Clc1ccccc1NN(Cc1ccccn1)c1ccccc1Cl | -11.2% [at 11.4 µM] |  |
